Assay results as given in PubChem BioAssay (NCATS).
Results filed as inconclusive are left out. A number with no mark means an inactive call. Active and inactive are the calls of the source. The call rests on the fitted dose curve; in most records, active means well fitted cell-killing curve with a large enough effect; inconclusive means small, poorly fitted or top-dose-only effect, or effect the other way; inactive means flat fitted curve, though single readings scatter.

system: CAOV3; experiment: Primary qHTS to identify gynecologic anti-cancer compounds using libraries of approved drugs and bioactive compounds (AID 1345084); settings: Gynecologic cancer cell panel viability, ATPlite luminescence, 48 h; series mostly up to 57.5 µM; activity change, negative = cytotoxicity: at the top concentration; further: nearly all actives have a fitted effect of over 55% in size
Text: National Center for Advancing Translational Sciences [NCATS] Assay Overview: Chemotherapeutic drug responses vary from cancer to cancer and from patient to patient. These variations could be caused by a number of factors including patient genomic background, tumor mutations, tumor heterogeneity, and aspects of drug treatment. Chemotherapeutic drug resistance is also a common issue and can lead to ineffective treatment and patient death. Here we have profiled the cell killing effects of thousands of compounds to characterize the responses in three gynecological cancers, identify cancer-selective compounds, and understand the diversity of responses to these compounds from pan-cancer suppressors to single cell line selective compounds. In this assay, we screened a 7,914 compound drug library that included approved drug and bioactive compounds in six ovarian, three cervical, and […] placental cancer cell lines using the ATPlite assay for cell viability. […] The cervical cancer cell lines included HeLa, Ca Ski, and C-33 A. The placental cancer cell lines included JEG-3. HEK 293T cells were used as the control cell line to determine the selectivity index. ATPlite is a luminescence based assay reliant on the conversion of a luciferase substrate to light in the presence of ATP. As a cytotoxic compound will suppress growth and decrease the number of cells, the concentration of ATP will decrease, and less light signal will be detected in the well.
Assay Protocol Summary: 1,000 cells in 4 uL of media were dispensed into white, solid bottom 1536-well plates using a Multidrop Combi (Thermo Scientific). The Assay plates were incubated for 16 hours at 37 C with 5% CO2 in assay plates, followed by the addition of 23 nL of DMSO or drug dissolved in DMSO. Each compound was assayed in five concentrations (0.092, 0.46, 2.3, 11.5, and 57.5 uM), using the automated Wako 1536 Pin Tool workstation and incubated at 37 C with 5% CO2 48 hours. 4 uL of ATPlite, the ATP monitoring reagent, was then added to the each well of the assay plates using the Multidrop Combi reagent dispenser followed by incubation for 15 minutes at room temperature. The resulting luminescence was measured using the ViewLux plate reader.
On the % scale 0 is the no-effect control and ±100 the full control effect; potency means the concentration at half of the fitted maximal effect.

`NC(=O)c1ccccc1O` was tested. Which “activity change, negative = cytotoxicity” value did it give?
The value was 16.8%.

For `COc1cc(C(=S)N2CCOCC2)ccc1O`, which “activity change, negative = cytotoxicity” value is on record?
The value was -2.04%.

For `CC(O)Cn1cnc2c1c(=O)n(C)c(=O)n2C` (stereo not given), which “activity change, negative = cytotoxicity” value is on record?
The value was 1.53%.

Which “activity change, negative = cytotoxicity” value does the source give for `CC(C)(C)NC[C@H](O)COc1cccc2c1CCCC2=O` here?
Its value is 1.37%.

`CC(=O)OC[C@H]1O[C@@H](n2ncc(=O)[nH]c2=O)[C@H](OC(C)=O)[C@@H]1OC(C)=O` was tested. Which “activity change, negative = cytotoxicity” value did it give?
Its value is 18.8%.

With `COC(=O)C(c1ccccc1Cl)N1CCc2sccc2C1` (stereo not given) as the compound, how does the “activity change, negative = cytotoxicity” value read?
The value was 15.7%.

`O=S(=O)(O)c1ccc(O)cc1` was tested. Which “activity change, negative = cytotoxicity” value did it give?
The value was 2.75%.

Which “activity change, negative = cytotoxicity” value does the source give for `CC(C)(Cc1c[nH]c2ccccc12)NCC(O)COc1ccccc1C#N` (stereo not given) here?
The value was -2.92%.

With `Nc1ccc(S(=O)(=O)Nc2cnc3ccccc3n2)cc1` as the compound, how does the “activity change, negative = cytotoxicity” value read?
The value was -3.42%.

For `Cc1nc(-c2ccc(Cl)cc2)oc1COC(C)(C)C(=O)O`, which “activity change, negative = cytotoxicity” value is on record?
The value was 5.42%.

How did the “activity change, negative = cytotoxicity” value turn out when `CC1=C(C(=O)O)N2C(=O)[C@@H](NC(=O)[C@H](N)c3ccccc3)[C@H]2SC1` was run?
Its value is 14%.

How did the “activity change, negative = cytotoxicity” value turn out when `OC(C#CCN1CCCC1)(c1ccccc1)c1ccccc1` was run?
Its value is 0.442%.

`CCCCCCCCCCCCCC(=O)OC(C)C` was tested. Which “activity change, negative = cytotoxicity” value did it give?
The value was -1.71%.

For `CC(CNC1CCCCC1)OC(=O)c1ccccc1` (stereo not given), which “activity change, negative = cytotoxicity” value is on record?
Its value is -12.3%.

With `CC(=O)N[C@@H](CCC(=O)O)C(=O)O` as the compound, how does the “activity change, negative = cytotoxicity” value read?
Its value is 3.91%.

For `COc1ccc(C(=O)c2ccccc2O)c(O)c1`, which “activity change, negative = cytotoxicity” value is on record?
Its value is -10.1%.

How did the “activity change, negative = cytotoxicity” value turn out when `Cc1cc(CC(=O)O)c(C)n1-c1ccc(Cl)cc1` was run?
Its value is 15%.

`Nc1nc(-c2ccccc2)c(Br)c(=O)[nH]1` was tested. Which “activity change, negative = cytotoxicity” value did it give?
Its value is -3.9%.

Which “activity change, negative = cytotoxicity” value does the source give for `CC(C)(C)NCC(O)COc1cccc2c1C[C@H](O)[C@H](O)C2` (stereo not given in full) here?
The value was 22%.

`OCc1ccccn1` was tested. Which “activity change, negative = cytotoxicity” value did it give?
The value was 9.19%.

With `O=C(O)CCNC(=O)c1ccccc1` as the compound, how does the “activity change, negative = cytotoxicity” value read?
The value was -0.079%.

With `CC(C)[N+](C)(C)CC(O)COc1cccc2ccccc12` (stereo not given) as the compound, how does the “activity change, negative = cytotoxicity” value read?
Its value is -10.2%.

`CCCCCCCCOc1ccc(C(=O)c2ccccc2)c(O)c1` was tested. Which “activity change, negative = cytotoxicity” value did it give?
The value was 3.42%.

Which “activity change, negative = cytotoxicity” value does the source give for `Cc1cc(C)cc(OCC2CNC(=O)O2)c1` (stereo not given) here?
Its value is -6.24%.

`CCOc1ccccc1OCCN[C@H](C)Cc1ccc(OC)c(S(N)(=O)=O)c1` was tested. Which “activity change, negative = cytotoxicity” value did it give?
The value was 11.6%.

For `NS(=O)(=O)c1cc2c(cc1Cl)NC(CC1CCCC1)NS2(=O)=O` (stereo not given), which “activity change, negative = cytotoxicity” value is on record?
The value was 4.56%.

With `CCC(C(=O)OCCOCCN(CC)CC)c1ccccc1` (stereo not given) as the compound, how does the “activity change, negative = cytotoxicity” value read?
The value was 1.83%.

For `c1ccc(CC2=NCCN2)cc1`, which “activity change, negative = cytotoxicity” value is on record?
Its value is -3.69%.

Which “activity change, negative = cytotoxicity” value does the source give for `CC(=O)Nc1ncc([N+](=O)[O-])s1` here?
The value was 0%.

`O[C@@H](c1cc(C(F)(F)F)nc2c(C(F)(F)F)cccc12)[C@H]1CCCCN1` was tested. Which Potency did it give?
The Potency was 20 µM (active).

For `CN(C)C(=O)Nc1ccc(Cl)c(Cl)c1`, which “activity change, negative = cytotoxicity” value is on record?
The value was -14.6%.

Which “activity change, negative = cytotoxicity” value does the source give for `C[N+]1(CC2COC(c3ccccc3)(C3CCCCC3)O2)CCCCC1` (stereo not given) here?
Its value is -29.6%.

Which “activity change, negative = cytotoxicity” value does the source give for `CCCCc1cc2ccccc2c(OCCN(C)C)n1` here?
The value was -21.6%.

How did the “activity change, negative = cytotoxicity” value turn out when `COP(=O)(OC)OC(c1ccc(Cl)cc1)P(=O)(OC)OC` (stereo not given) was run?
The value was -1.88%.

How did the “activity change, negative = cytotoxicity” value turn out when `O=C(Nc1cccc(C2=NCCN2)c1)Nc1cccc(C2=NCCN2)c1` was run?
The value was -4.71% [at 25.3 µM].

With `COc1ccccc1N1CCN(CCCCNC(=O)c2ccc(-c3ccc(C(C)=O)cc3)cc2)CC1` as the compound, how does the “activity change, negative = cytotoxicity” value read?
Its value is -5.01%.

Which “activity change, negative = cytotoxicity” value does the source give for `CC(C)=CCOc1ccc(/C=C/C(=O)c2ccc(OCC=C(C)C)cc2OCC(=O)O)cc1` here?
Its value is -2.92%.

For `CO[C@]12C[C@@H](COC(=O)c3cncc(Br)c3)CN(C)[C@@H]1Cc1cn(C)c3cccc2c13`, which “activity change, negative = cytotoxicity” value is on record?
Its value is 22%.

How did the “activity change, negative = cytotoxicity” value turn out when `OC[C@H]1O[C@@H](Oc2ccc(O)cc2)[C@H](O)[C@@H](O)[C@@H]1O` was run?
Its value is -7.65%.

Which “activity change, negative = cytotoxicity” value does the source give for `CN1CCN(C2=Nc3cc(F)ccc3Cc3ccccc32)CC1` here?
Its value is -0.0164%.
